Data reported in ChEMBL document CHEMBL3988442, “University of Dundee, Small-Polar-MMV Screening Library” (2021).
For part of these data: Measured potencies and affinities stand elsewhere.

Columns and labels:
Parameters in all cases: scale not given: direction of the effect not stated beside the values
[1] = target: Protein translocase subunit SecA (Escherichia coli (strain K12)) (UniProt P10408); experiment: Assay to Identify E. coli SecA ATPase Inhibitors; type: functional; settings: 30 µM
[2] = target: T1, Ubiquitin-activating enzyme e1, putative (Leishmania donovani (strain BPK282A1)) (UniProt E9BSI1); experiment: Leishmania donovani Ubiquitin Activating Enzyme (LdE1); type: functional; settings: 30 µM
T1 sequence (whole entry): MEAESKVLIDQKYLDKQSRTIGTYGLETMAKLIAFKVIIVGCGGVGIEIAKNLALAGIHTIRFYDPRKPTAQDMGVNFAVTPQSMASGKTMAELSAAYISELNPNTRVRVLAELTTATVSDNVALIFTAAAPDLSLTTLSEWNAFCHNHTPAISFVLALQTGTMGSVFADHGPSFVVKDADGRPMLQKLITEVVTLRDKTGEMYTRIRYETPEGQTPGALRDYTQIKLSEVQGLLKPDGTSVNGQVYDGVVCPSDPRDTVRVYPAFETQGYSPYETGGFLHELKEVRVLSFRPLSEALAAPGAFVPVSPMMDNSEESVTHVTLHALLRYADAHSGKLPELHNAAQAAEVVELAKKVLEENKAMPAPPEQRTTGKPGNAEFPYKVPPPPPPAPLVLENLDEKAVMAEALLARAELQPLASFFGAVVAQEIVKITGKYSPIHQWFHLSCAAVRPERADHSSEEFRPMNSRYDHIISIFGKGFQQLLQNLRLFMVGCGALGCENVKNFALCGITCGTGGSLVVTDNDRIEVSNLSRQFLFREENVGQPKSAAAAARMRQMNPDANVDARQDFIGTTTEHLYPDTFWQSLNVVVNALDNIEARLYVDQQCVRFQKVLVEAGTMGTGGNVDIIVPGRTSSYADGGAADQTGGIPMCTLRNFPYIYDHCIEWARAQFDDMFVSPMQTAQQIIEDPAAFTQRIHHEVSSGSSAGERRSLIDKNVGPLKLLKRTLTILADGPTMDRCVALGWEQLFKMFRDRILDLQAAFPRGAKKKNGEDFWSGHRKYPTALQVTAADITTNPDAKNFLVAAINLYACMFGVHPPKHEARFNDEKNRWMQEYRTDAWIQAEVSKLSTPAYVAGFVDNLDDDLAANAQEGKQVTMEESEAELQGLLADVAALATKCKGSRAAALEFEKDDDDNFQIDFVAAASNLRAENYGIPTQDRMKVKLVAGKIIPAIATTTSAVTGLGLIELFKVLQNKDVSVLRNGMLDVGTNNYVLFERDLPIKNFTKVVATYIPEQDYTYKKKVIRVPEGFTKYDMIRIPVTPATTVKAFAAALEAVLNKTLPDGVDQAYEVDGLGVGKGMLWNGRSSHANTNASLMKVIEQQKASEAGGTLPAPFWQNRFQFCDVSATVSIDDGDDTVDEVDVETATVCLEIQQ

[3] = target: T2, Aspartate--tRNA(Asp/Asn) ligase (Mycobacterium tuberculosis (strain ATCC 25618 / H37Rv)) (UniProt P9WFW3); experiment: Assay for Asp RNA synthetase-1 from Mycobacterium tuberculosis; type: functional; settings: 30 µM; note: in the data most compounds retested in dose-response had high values
T2 sequence (whole entry): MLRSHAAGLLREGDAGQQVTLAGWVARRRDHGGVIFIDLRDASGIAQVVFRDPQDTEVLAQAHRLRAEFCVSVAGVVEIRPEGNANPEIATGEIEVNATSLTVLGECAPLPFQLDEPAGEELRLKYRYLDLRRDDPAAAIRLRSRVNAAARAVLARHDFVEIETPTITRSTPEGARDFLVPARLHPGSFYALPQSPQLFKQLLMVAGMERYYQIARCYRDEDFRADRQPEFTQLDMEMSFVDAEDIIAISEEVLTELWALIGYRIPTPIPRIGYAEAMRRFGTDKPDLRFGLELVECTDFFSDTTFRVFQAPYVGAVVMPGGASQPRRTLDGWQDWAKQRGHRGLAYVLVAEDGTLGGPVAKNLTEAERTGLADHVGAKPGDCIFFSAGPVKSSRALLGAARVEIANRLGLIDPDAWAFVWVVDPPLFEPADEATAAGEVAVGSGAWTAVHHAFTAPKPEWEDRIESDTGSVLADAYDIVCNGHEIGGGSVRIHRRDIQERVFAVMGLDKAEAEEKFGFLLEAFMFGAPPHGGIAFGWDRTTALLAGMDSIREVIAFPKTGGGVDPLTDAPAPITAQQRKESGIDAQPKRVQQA

[4] = target: AMP-activated protein kinase, AMPK (Homo sapiens) (UniProt P54646+O43741+P54619+Q9UGJ0+Q9Y478+Q13131+Q9UGI9); experiment: AMP-dependent Kinase enzyme assay. An in vitro enzyme assay that detects ADP turnover that is directly proportional to AMPK activity. This uses naive AMPK that is activated during the assay with MK-8722; type: functional; settings: 30 µM
[5] = target: Sialic acid-binding Ig-like lectin 9 (Homo sapiens) (UniProt Q9Y336); experiment: Hs-Siglec9 ALPHAscreen SOP 20170721; settings: 10 µM
Sequence of Sialic acid-binding Ig-like lectin 9 (Homo sapiens) (Q9Y336 whole entry): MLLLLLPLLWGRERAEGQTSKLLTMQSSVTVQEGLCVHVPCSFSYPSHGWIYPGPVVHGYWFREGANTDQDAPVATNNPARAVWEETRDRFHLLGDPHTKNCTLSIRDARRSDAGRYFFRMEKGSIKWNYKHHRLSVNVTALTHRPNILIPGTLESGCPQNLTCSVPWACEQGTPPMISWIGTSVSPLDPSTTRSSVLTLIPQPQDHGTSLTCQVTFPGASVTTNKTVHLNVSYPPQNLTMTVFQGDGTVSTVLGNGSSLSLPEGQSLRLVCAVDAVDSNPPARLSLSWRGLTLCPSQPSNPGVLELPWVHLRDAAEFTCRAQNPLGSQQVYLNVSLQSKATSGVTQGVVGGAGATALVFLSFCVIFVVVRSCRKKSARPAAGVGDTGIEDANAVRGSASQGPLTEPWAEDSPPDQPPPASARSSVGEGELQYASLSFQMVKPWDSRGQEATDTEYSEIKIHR

Trypanosoma cruzi = experiment: Trypanosoma cruzi phosphomannomutase and mannose-1-phosphate guanylyltransferase assay; type: functional; settings: 10 µM
[6] = target: T3, Arginase-2, mitochondrial (Homo sapiens) (UniProt P78540); experiment: in vitro enzyme assay to detect the production of urea directly proportional to the activity of Arginase II; type: functional; settings: 33.3 µM; note: in the data most compounds retested in dose-response had high values
T3 sequence (whole entry): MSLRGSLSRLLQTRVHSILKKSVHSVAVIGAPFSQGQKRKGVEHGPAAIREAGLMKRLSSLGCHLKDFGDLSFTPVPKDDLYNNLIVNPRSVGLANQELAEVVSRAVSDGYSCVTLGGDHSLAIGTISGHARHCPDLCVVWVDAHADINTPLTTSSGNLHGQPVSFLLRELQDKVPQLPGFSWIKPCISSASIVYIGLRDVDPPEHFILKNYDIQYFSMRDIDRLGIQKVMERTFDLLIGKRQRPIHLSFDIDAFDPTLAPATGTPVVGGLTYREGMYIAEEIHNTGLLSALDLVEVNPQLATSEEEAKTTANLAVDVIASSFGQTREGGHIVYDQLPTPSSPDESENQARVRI

[7] = target: T4, Proteasome subunit beta (Trypanosoma cruzi) (UniProt O96673); experiment: Trypanosoma cruzi proteasome chymotrypsin-like activity (TcProtChymo) assay.; note: in the data most compounds retested in dose-response had high values; type: functional; settings: 9.37 µM
T4 sequence (whole entry): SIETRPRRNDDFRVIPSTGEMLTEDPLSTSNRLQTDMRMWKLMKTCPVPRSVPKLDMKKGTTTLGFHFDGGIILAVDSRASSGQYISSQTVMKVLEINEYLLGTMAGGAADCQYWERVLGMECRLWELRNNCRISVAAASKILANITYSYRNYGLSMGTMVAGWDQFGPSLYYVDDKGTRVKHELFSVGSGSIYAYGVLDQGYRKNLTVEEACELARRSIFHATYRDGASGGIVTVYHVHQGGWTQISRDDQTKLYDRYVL

Homo sapiens = organism: Homo sapiens; experiment: To identify inhibition of the IFN signalling (Jak-Stat) pathway via expression of an eGFP reporter gene under the control of an IFN-stimulated response element (ISRE) containing MxA promoter.; type: functional; settings: 30 µM
[8] = target: Shiga toxin 2 (Escherichia coli O157:H7) (UniProt P09385+P09386); experiment: E. coli 0.157:H7 Shiga Toxin SOP - stx2 screening assay; type: functional; settings: 30 µM
[9] = target: T5, Tyrosyl-tRNA synthetase, putative (Trypanosoma cruzi (strain CL Brener)) (UniProt Q4DSP6); experiment: Trypanosoma cruzi tyrosyl tRNA synthetase (TcYRS) _High Tyrosine SOP; type: functional; settings: 30 µM; note: in the data most compounds retested in dose-response had high values
T5 sequence (whole entry): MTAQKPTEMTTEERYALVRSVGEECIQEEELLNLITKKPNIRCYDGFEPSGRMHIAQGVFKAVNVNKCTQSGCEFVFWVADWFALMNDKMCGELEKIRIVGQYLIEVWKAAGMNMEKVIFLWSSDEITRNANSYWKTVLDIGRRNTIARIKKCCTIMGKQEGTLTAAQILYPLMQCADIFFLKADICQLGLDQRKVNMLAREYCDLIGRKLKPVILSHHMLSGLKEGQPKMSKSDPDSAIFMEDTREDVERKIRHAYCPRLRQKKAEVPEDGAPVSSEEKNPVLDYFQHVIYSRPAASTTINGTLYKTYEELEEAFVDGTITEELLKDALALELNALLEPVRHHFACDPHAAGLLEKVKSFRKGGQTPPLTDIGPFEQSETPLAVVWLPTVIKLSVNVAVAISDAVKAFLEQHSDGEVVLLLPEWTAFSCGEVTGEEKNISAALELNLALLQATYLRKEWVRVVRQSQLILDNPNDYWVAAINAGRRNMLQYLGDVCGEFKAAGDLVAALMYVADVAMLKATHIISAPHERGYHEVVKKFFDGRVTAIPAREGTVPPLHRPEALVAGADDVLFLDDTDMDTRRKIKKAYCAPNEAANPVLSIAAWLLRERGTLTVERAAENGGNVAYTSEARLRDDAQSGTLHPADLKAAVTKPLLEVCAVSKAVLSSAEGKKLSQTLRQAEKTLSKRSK

[10] = target: T5, Tyrosyl-tRNA synthetase, putative (Trypanosoma cruzi (strain CL Brener)); experiment: Trypanosoma cruzi tyrosyl tRNA synthetase (TcYRS) SOP; type: functional; settings: 30 µM
[11] = target: Chromo domain-containing protein 1 (Saccharomyces cerevisiae (strain ATCC 204508 / S288c) (Baker's yeast)) (UniProt P32657); experiment: ScCHD-1 Enzyme Inhibition Assay; type: functional; settings: 30 µM; note: in the data most compounds retested in dose-response had high values
Sequence of Chromo domain-containing protein 1 (Saccharomyces cerevisiae (strain ATCC 204508 / S288c) (Baker's yeast)) (P32657 whole entry, the tested form may be a part): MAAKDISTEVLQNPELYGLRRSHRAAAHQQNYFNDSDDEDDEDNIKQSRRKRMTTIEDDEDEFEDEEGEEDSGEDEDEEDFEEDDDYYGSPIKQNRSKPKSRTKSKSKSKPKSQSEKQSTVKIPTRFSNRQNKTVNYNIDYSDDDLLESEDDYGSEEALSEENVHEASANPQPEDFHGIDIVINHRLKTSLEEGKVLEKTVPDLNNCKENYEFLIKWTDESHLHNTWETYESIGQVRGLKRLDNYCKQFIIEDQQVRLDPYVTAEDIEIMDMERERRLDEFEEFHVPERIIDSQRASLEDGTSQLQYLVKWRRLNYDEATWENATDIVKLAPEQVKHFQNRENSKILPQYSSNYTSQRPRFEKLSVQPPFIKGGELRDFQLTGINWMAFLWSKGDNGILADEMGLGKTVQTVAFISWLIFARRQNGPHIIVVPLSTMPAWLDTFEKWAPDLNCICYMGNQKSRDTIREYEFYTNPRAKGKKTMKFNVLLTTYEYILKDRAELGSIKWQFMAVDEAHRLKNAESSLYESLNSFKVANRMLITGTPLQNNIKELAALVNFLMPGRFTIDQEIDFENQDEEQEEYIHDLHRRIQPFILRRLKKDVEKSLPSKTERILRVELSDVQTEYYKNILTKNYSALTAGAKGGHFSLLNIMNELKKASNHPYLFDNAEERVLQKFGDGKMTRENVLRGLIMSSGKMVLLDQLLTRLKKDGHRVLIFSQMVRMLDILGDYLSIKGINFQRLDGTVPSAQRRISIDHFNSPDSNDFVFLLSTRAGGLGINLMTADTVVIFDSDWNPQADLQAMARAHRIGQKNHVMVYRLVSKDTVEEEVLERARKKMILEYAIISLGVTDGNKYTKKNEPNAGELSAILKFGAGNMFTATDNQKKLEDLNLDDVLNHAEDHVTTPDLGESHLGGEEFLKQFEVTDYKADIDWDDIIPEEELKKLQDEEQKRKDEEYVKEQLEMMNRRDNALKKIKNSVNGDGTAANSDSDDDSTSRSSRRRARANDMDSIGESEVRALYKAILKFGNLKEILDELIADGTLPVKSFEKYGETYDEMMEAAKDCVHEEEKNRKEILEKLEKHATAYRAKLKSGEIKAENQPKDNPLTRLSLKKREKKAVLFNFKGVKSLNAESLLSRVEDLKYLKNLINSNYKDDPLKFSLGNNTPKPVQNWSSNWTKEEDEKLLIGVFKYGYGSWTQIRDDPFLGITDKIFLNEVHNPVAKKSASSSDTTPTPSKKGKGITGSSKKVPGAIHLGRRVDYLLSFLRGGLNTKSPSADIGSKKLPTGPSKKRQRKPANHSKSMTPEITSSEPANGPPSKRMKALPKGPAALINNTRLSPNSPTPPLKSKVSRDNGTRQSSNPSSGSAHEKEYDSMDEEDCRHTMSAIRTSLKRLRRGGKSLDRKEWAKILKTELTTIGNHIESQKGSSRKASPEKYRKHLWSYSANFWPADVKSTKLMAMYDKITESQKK

Sequence of Protein translocase subunit SecA (Escherichia coli (strain K12)) (P10408 whole entry): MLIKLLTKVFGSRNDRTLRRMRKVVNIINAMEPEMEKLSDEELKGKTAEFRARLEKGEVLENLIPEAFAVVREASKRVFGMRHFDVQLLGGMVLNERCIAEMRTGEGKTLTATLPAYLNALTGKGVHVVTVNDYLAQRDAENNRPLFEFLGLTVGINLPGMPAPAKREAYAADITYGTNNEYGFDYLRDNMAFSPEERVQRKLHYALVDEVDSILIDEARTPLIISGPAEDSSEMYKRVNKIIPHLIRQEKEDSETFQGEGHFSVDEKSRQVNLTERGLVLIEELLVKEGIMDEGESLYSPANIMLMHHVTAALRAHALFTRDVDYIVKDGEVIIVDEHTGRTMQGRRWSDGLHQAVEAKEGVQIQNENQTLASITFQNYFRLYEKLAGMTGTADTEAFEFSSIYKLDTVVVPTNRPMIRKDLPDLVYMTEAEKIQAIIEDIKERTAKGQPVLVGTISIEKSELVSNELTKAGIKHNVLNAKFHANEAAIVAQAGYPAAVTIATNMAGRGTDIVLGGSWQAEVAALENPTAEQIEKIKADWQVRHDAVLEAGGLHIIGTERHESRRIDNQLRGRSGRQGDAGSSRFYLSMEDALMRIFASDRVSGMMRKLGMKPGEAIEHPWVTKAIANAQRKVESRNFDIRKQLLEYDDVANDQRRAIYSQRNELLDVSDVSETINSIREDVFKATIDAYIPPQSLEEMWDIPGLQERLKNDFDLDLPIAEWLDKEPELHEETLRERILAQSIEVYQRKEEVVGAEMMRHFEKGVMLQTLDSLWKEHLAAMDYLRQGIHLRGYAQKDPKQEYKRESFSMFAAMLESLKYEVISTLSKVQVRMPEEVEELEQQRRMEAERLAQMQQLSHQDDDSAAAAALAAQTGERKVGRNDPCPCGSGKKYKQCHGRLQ

SMILES	Percent Effect [1] [%]	Percent Effect [2] [%]	Percent Effect [3] [%]	Percent Effect [4] [%]	Percent Effect [5] [%]	Percent Effect (Trypanosoma cruzi) [%]	Percent Effect [6] [%]	Percent Effect [7] [%]	Percent Effect (Homo sapiens) [%]	Percent Effect [8] [%]	Percent Effect [9] [%]	Percent Effect [10] [%]	Percent Effect [11] [%]
O=C(Cc1cccs1)N1C[C@@H]2OCCN(CC3CCCC3)[C@@H]2C1	-3.05	11	-2.94	-0.507	19.2	1.59	-6.79	4.37	-10.9	13.2	4.17	6.17	-1.65
O=C([C@H]1C[C@H]2OCC[C@H]2N(Cc2cccnc2)C1)N1CCCO1	-1.59	10.8	5.55	3.09	-7.38	-0.489	20.1	27.7	14.1	-7.24	13	15.4	3.21
Cc1ccc(CC(=O)N2CCN(CC(O)c3ccccc3)CC2)cn1 (configuration not stated)	1.4	5.26	1.83	-2.25	3.56	5.83	5.75	1.5	-4.04	2.79	5.39	17.1	-5.71
CCS(=O)(=O)NC[C@]12COC[C@H]1CN(Cc1cc(C)on1)C2	-3.29	0	-3.83	4.08	3.76	-0.684	4.14	20.9	-25	1.54	5.41	12.8	-1.96
Cc1nc(C)c(CC(=O)N2C[C@@H]3CC[C@H](C2)N(CC2CCC2)C3)c(=O)[nH]1	-2.23	18.9	-2.78	-35.4	21.6	4.2	16.1	16.2	-15.8	5.33	4.3	18.5	-11.7
Cc1ccc(CN2CCC3(CC2)C(=O)N(C)c2ccccc23)s1	-4.09	8.11	7.84	-1.34	6.95	-0.781	2.08	16.8	20.4	-2.26	7.92	11	5.6
CCN1CCC2(COCc3cnc(NCC4CC4)nc32)C1 (configuration not stated)	1.53	0	0.296	-4.7	2.85	5.95	-2	3.68	18.1	-28.9	0	8.64	-0.871
c1cnc(N2CCCC3(CCN(Cc4ccncc4)C3)C2)nc1 (configuration not stated)	-2.54	8.11	4.42	2.74	-7	-1.66	-6.69	24.7	-1.82	1.1	1.08	15.4	-3.48
O=C(c1ccsc1)N1CCN2C[C@H](OCc3cccnc3)C[C@H]2C1	-4.24	10.7	-1.78	8.09	-1.36	-4.53	3.96	11.5	8.09	1.7	1.06	-8.97	-3.5
